Our source for the inhibition values is PubChem BioAssay AID1022 (Emory University Molecular Libraries Screening Center, 2008).

Each structure is given as a SMILES string. The whole screen tested about 220,000 compounds, of which about 3,300 (1.5%) were called active. The list comes from a sample in which actives are over-represented; it also holds similar structures and randomly drawn compounds. A number with no mark means an inactive call.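 Rule for the calls: active = compounds that cut the protein-peptide binding signal by more than 50% relative to plate controls in a single-dose test; inactive = the rest.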

This test deals with Induced myeloid leukemia cell differentiation protein Mcl-1 (Homo sapiens) (UniProt Q07820). Nature of the test: disruptors of Mcl-1 and Noxa BH3 peptide – biochemical, TR-FRET, 1536-well, primary screen (AID 1022).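 Note: His-tagged Mcl-1 with rhodamine Noxa BH3 peptide and terbium anti-His antibody; 0% = Mcl-1 plus Noxa peptide wells and 100% = peptide-only wells.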 As to conditions: TR-FRET Mcl-1/Noxa peptide binding, 2 h; at 21.7 µM; stronger effect = higher value.
Sequence of Induced myeloid leukemia cell differentiation protein Mcl-1 (Homo sapiens) (Q07820 whole entry, looked up): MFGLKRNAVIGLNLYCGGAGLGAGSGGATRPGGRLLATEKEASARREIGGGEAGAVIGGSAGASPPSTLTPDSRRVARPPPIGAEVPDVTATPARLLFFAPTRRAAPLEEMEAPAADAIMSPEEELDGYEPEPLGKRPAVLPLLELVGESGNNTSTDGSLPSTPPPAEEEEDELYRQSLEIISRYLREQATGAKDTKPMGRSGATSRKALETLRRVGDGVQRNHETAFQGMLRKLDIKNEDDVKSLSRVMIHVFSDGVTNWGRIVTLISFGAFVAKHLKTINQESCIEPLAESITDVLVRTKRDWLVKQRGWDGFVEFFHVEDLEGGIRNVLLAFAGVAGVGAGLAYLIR
As to `COc1ccc(NC(=S)Nc2ccccc2Cl)cn1`, the inhibition – broadly, the change of the read-out against control, counted positive when it falls – is 16.9%.
Next, `COc1ccccc1OCC(=O)O/N=C(\N)c1ccccn1`: 17.8%; `Cc1nn(CC(=O)N/N=C/c2ccc(F)cc2)c(C)c1[N+](=O)[O-]`: 12.1%; `CCOc1ccc(-c2n[nH]c(=S)n2/N=C/c2cc3c(cc2[N+](=O)[O-])OCO3)cc1`: 48.5%.
Regarding `O=C(Nc1ccc(Cl)cc1)N1CCc2[nH]c3ccccc3c2C1`, the inhibition is 104% (active).
Next, `O=C(NNC(=O)c1cnccc1C(F)(F)F)c1ccc(Cl)cc1`: 11.9%.
The same measure for `COc1ccc(NC(=O)COc2ccc(C(=O)OCC(=O)N(C)C3CCS(=O)(=O)C3)cc2OC)cc1` (centres undefined): -10.9%; for `O=C(CC(c1ccccc1)c1cc(Cl)ccc1O)NCCN1CCOCC1` (centres undefined): -4.69%; for `Cc1ccc(Nc2nc(Cl)c(C=O)s2)cc1`: 10.2%.
The same measure for `Cc1ccc(CSc2nnc(-c3cnccn3)n2C)cc1`: 2.82%; for `CS(=O)(=O)c1ccc2c(c1)SC1=NC(=O)/C(=C/c3ccco3)C(=N)N12`: 103% (active).
Regarding `CCn1cc(C(=O)NCc2ccc3c(c2)OCO3)c2cc(OC)c(OC)cc2c1=O`, the inhibition was 74.5% (active).
As to `CC1=CC2=NC(=O)/C(=C/c3coc4ccccc4c3=O)C(=N)N2O1`, the inhibition is 1.38%.
The same measure for `CCn1nc(C)c(/C=N/NC(=O)Cc2ccc(Cl)cc2)c1C`: 91.8% (active); for `Brc1ccc(-c2nnc(-c3ccccc3)o2)o1`: 8.68%; for `O=C(Nc1nnc(SCc2c(Cl)cccc2Cl)s1)c1cccc([N+](=O)[O-])c1`: 27.4%.
The same measure for `Cn1c(SCC(=O)N2CCOCC2)nnc1-c1ccc2ncccc2c1`: -9.25%.
The same measure for `Brc1ccc2c(c1)[C@H]1OCC[C@H]1[C@@H](c1cccs1)N2`: -3.81%.
For `CC(C)n1c(CN2CCN(Cc3ccccc3)CC2)nc2ccccc21`, the inhibition is 24.8%.
Next, `Cc1cc(-c2n[nH]c(=S)n2/N=C/C(Br)=C/c2ccccc2)n[nH]1`: 59.6% (active).
Next, `Cn1c2c(c(=O)n(C)c1=O)C(c1cccc(F)c1)C(C#N)=C(N)O2` (centres undefined): -5.47%.
Next, `Cc1ccc(N=Nc2c(C)[nH]n(-c3ccccc3)c2=O)cc1`: 23.8%.
Regarding `CCc1nnc(NC(=O)Cc2cccs2)s1`, the inhibition is 32.4%.
As for `COCCOC(=O)c1sc(=S)n(CCOC)c1N`, the inhibition was 51.1% (active).
Next, `CCC(CC)C(=O)Nc1ccc(S(=O)(=O)Nc2nccs2)cc1`: -30.3%; `CCNC(=O)CCc1nc(-c2ccc(C)cc2)no1`: -1.4%.
The same measure for `COc1ccc(/C=C/c2nnc(NC(=O)C(C)C)s2)cc1`: 12.2%; for `COc1cc2c3c(c1)/C(=C1/SC(=S)NC1=O)C(=O)N3C(C)(C)C=C2C`: 64% (active); for `COc1ccc2nc(NC(=O)NC3CCCCC3)sc2c1`: -0.53%.
The same measure for `NC1=NC(=O)S/C1=C\c1ccc(O)cc1`: 12.7%; for `O=C(COC(=O)CCC(=O)c1cccs1)NCc1ccco1`: 41%.
Turning to `O=C(COC(=O)C12CC3CC(CC(C3)C1)C2)NCc1ccco1`, the inhibition is 54.8% (active).
Take `O=C(CC12CC3CC(CC(C3)C1)C2)NCc1ccco1`: the inhibition is 2.69%.
The same measure for `COc1ccc(NC(=S)N2CCc3cc(OC)c(OC)cc3C2)cc1`: 11.1%.
The same measure for `CC(/C=N/NC(=O)c1ccncc1)=C\c1ccco1`: 16.1%.
Next, `CC(/C=N/NC(=O)c1cc(-c2ccc3ccccc3c2)n[nH]1)=C\c1ccco1`: 78.8% (active).
`Cc1ccc(-c2cc(C(=O)N/N=C/C=C/c3ccco3)c3ccccc3n2)cc1C`: the inhibition is 19.7%.
Next, `COc1ccc(NC(=O)CSc2ncnc3[nH]ncc23)cc1`: 16.1%.
For `CCN(CC)c1ccc(NC(=O)C2CCC(CNc3c(N4CCCC4)c(=O)c3=O)CC2)c(C)c1` (centres undefined), the inhibition is 19.7%.
Take `O=C(O)C1CCN(c2ccc([N+](=O)[O-])cc2[N+](=O)[O-])CC1`: the inhibition is 23.9%.
As to `COc1ccc(N2CCN(c3ccc([N+](=O)[O-])cc3Cl)CC2)cc1`, the inhibition was 11.9%.
Take `O=[N+]([O-])c1ccc(N2CCN(c3ccc(O)cc3)CC2)c(Cl)c1`: the inhibition is 65.2% (active).
The same measure for `Cc1nc2ccccc2cc1C(=O)N/N=C/c1ccc([N+](=O)[O-])cc1`: 9.39%; for `O=C(N/N=C/c1ccc([N+](=O)[O-])cc1)c1c[nH]c2ccccc12`: 14.4%.
For `O=C(N/N=C/c1ccc(Cl)cc1)c1nc2ccc([N+](=O)[O-])cc2c(=O)[nH]1`, the inhibition is 71.4% (active).
Regarding `CN1CCc2ccccc2C1Cc1ccccc1NC(=O)c1sc2ccccc2c1Cl` (centres undefined), the inhibition was -2.87%.
The same measure for `FC(F)(F)c1nc(-c2ccccc2)ncc1-c1nnnn1-c1ccccc1`: 35.2%; for `C=CCNC(=S)N/N=C/c1ccc(C)s1`: 7.32%; for `Cc1nnc2sc(-c3ccco3)nn12`: 3.91%.
The same measure for `Fc1ccc(-c2ccc(-c3nn4c(-c5ccco5)nnc4s3)o2)cc1`: 71% (active); for `FC(F)(F)c1nnc2sc(-c3ccco3)nn12`: 2.95%.
Next, `CNc1nnc(-c2ccco2)s1`: 6.49%.
With `Cc1ccc(OCC(=O)Nc2nnc(-c3ccco3)s2)cc1`, the inhibition is 17.5%.
Next, `COc1ccc(OCC(=O)Nc2nnc(-c3ccco3)s2)cc1`: 87.4% (active); `Cc1c([N+](=O)[O-])c(N)nn1C`: 12.1%; `Cc1ccc(-c2nc(CS(=O)CC(=O)N3CCN(c4ncccn4)CC3)c(C)o2)cc1` (centres undefined): 54.7% (active).
Regarding `COc1ccc(-c2nc(CS(=O)CC(=O)N3CCc4ccccc4C3)c(C)o2)cc1` (centres undefined), the inhibition is 18.7%.
Next, `Cc1ccc(-c2nc(CS(=O)CC(=O)NC3CCCC3)c(C)o2)cc1` (centres undefined): 10%.
Consider `COc1ccc(CS(=O)/C(Cl)=C(/Cl)C(=O)Nc2ccc(OC)nc2)cc1` (centres undefined), for which the inhibition is 43.3%.
Consider `CCc1nnc(NC(=O)/C=C/c2ccc(C)o2)s1`, for which the inhibition is 19.4%.
The same measure for `Cc1cc(C(=O)NNS(=O)(=O)c2ccccc2C(F)(F)F)nn1C(C)(C)C`: -0.45%.
As for `Cc1nn(CC(=O)Nc2ccc(N(C)C)cc2)c(C)c1[N+](=O)[O-]`, the inhibition was 73.9% (active).
Take `COC(OC)c1ccnc(SCc2ccccc2Cl)n1`: the inhibition is 2.7%.
The same measure for `Cc1ccc(-c2ccc(/C=C(\C#N)C(N)=S)o2)c([N+](=O)[O-])c1`: 58.2% (active).
The same measure for `Fc1ccccc1N=C1Nc2cccc3cccc1c23`: 16.1%.
As to `C=CCSC(CC)(CC)C(N)=O`, the inhibition was -9.07%.
The same measure for `CCn1c(CN2C(=O)CSc3ccccc32)n[nH]c1=S`: -15.7%; for `O=C(Nc1ccccc1)O/N=C1/CCCc2occc21`: 6.55%.
The same measure for `CC(C)OP(=O)(OC(C)C)C(Nc1ccccc1)c1cccc([N+](=O)[O-])c1` (centres undefined): 6.5%; for `COc1ccc(CC(=O)NCC(=O)N/N=C/c2cc(Br)ccc2OC)cc1`: 0.9%.
The same measure for `COC(C[C@H](O)CC(=O)COCc1ccccc1)OC`: 3.71%; for `C=CCNC(=O)CSc1nc2scc(-c3ccco3)c2c(=O)n1CC=C`: 8.55%.
On to `Cc1ccc(Nc2nnc(SCC(=O)c3cc4ccccc4o3)s2)cc1C`, for which the inhibition was 24.3%.
Next, `NC(=O)c1c(NC(=O)CSc2nc(N)cc(=O)[nH]2)sc2c1CCCC2`: 39.5%; `Nc1ncc(-c2cc3ccccc3oc2=O)s1`: 21.7%; `Cn1cccc1/C=C1\SC(=O)N(CC(=O)Nc2ccc(F)cc2)C1=O`: 12.7%.
Consider `O=C(CNC(=O)COc1ccccc1)NCCc1ccccn1`, for which the inhibition was 23.7%.
The same measure for `COc1cccc2c(O)cc(=O)n(C)c12`: -20.5%; for `CCCCNC(=O)OCCSCCS(=O)(=O)c1ccc(Cl)cc1`: -6.78%.
Turning to `COc1ccc2nc(Nc3nc4cc5c(cc4s3)OCCO5)sc2c1`, the inhibition was -76.2%.
For `Cc1ccc(OCC(=O)c2cc(C)n(Cc3ccco3)c2C)c([N+](=O)[O-])n1`, the inhibition is 8.57%.
The same measure for `COCCNC(=O)Nc1ccc2nc(-c3ccco3)c(-c3ccco3)nc2c1`: 107% (active); for `Cn1cnc(S(=O)(=O)Nc2ccc3c(c2)OCCO3)c1`: -2.52%.
For the compound `NCC(=O)c1cccc2ccc[n+]([O-])c12`, the inhibition was 17.5%.
The same measure for `O=C(CS(=O)(=O)c1ccc(C(F)(F)F)cn1)NNC(=O)c1ccccc1`: -2.05%; for `O=C(Nc1ccc(Cl)cc1)c1ccsn1`: 11.5%.
Next, `CC(O)c1nc2c(c(=O)n(C)c(=O)n2C)n1C` (centres undefined): -1.58%.
The same measure for `Cc1ccc2c(c1)c1ncn(Cc3ccc(F)cc3)c(=O)c1n2C`: -20.4%; for `CC1(C)CC(=O)C(N=Nc2c(F)cccc2F)=C(O)C1`: -2.76%; for `Cc1cccc(COc2ccccc2/C=N/Nc2ccc([N+](=O)[O-])cc2)c1`: 1.32%.
`CN(C)c1ccc(/C=N/N(Cc2ccccc2)c2ccccc2)cc1`: the inhibition was 95.7% (active).
Next, `CC(C)(C)c1cc(NC(=O)NN2CCOCC2)nn1-c1c(Cl)cc(Cl)cc1Cl`: 2.67%.
`C=CCn1c2ccccc2c2nnc(SCc3[nH]c(=O)[nH]c3C(=O)CCCCC(=O)OCC)nc21`: the inhibition was 52.5% (active).
The same measure for `CNC1(c2nnnn2-c2c(C)cccc2C)CCOC(C)(C)C1` (centres undefined): -14.2%.
